The entries come from a sample that favours hits as a whole.
ST2 inh: inhibitors of human ST2 (IL1RL1) binding to IL-33, primary screen, biochemical, AlphaLISA; Interleukin-1 receptor-like 1 (Homo sapiens), Q01638; actives 2.3% (n = 78,000); AlphaLISA ST2-Fc/biotin-IL-33 interaction, 1 h; inhibition, % for hits at 17 µM; in the data active = inhibition above about 30%
Target sequence (Q01638 whole entry, looked up): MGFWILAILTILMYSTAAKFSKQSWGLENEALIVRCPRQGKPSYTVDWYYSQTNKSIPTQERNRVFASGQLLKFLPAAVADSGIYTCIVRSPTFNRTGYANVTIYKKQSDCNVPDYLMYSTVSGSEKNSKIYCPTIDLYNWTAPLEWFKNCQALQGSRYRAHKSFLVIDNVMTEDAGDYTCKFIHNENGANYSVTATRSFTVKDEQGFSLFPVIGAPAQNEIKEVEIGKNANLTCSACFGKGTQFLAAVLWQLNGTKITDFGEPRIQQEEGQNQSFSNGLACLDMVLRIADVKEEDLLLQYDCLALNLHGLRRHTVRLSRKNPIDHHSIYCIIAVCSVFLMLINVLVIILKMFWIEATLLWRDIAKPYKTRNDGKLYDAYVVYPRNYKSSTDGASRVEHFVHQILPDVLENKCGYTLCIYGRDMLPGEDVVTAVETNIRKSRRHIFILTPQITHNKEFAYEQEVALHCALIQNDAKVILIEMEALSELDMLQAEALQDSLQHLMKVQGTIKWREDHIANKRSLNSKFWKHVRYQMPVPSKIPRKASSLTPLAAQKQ
Starred values were filed as active, the others as inactive.

Screening O=C(O)CCC(=O)N1N=C(c2cccs2)CC1c1ccc(F)cc1 (configuration not stated) returned ST2 inh inactive.
O=C(Nc1ccc(Cl)cn1)c1cnc(N2CCN(c3ccccn3)CC2)c2ccccc12 was read as ST2 inh inactive.
Screening O[C@@H]1C[C@@H](c2nc(-c3cccnc3)no2)N(Cc2ccccc2)C1 returned ST2 inh inactive.
`C=CCN1C(=O)S/C(=C/c2ccc(N3CCCC3)o2)C1=O` gave ST2 inh 44%*.
`COc1ccc(NC(=O)O[C@@H]2CO[C@H]3[C@@H]2OC[C@@H]3NC(=O)Nc2cccc(C#N)c2)cc1` gave ST2 inh 66%*.
Cc1ccccc1OCc1nnc(SCC(=O)NCCc2ccccc2)n1C was read as ST2 inh inactive.
For CCCOc1ccc(C(O)=C2C(=O)C(=O)N(c3nccs3)C2c2cccs2)cc1 (configuration not stated) the results were ST2 inh inactive.
For O=C(Nc1ccccc1-c1ccccc1)c1ccccc1 the results were ST2 inh inactive.
Screening CCOc1ccc(C(=O)Nc2cccc(NC(=O)C(C)C)c2)cc1[N+](=O)[O-] returned ST2 inh inactive.
C=CCN(CC=C)C(=O)CN1CC=C(n2c(=O)[nH]c3ccccc32)CC1 was read as ST2 inh 31%*.
Screening O=[N+]([O-])c1ccc2nc(/C=C/c3ccco3)[nH]c2c1 returned ST2 inh 32%*.
`O=C(C[C@@H]1O[C@H](CNS(=O)(=O)c2ccccc2)[C@@H](O)[C@H]1O)N1CCc2ccccc21` gave ST2 inh inactive.
For CC1CCCC[C@H]2C(=O)C=C[C@H](O)[C@@H]2CC(=O)O1 (some centres not stated) the results were ST2 inh 46%*.
Screening CC(=O)N(C1=C(NC2CCCCC2)C(=O)c2ccccc2C1=O)c1ccc(F)c(F)c1 returned ST2 inh 45%*.
For O=C(/C=C(/c1ccccc1)N1CCOCC1)c1ccc([N+](=O)[O-])cc1 the results were ST2 inh 39%*.
`Nc1ncnc(Nc2ccc(Oc3ccccc3)cc2)c1[N+](=O)[O-]` gave ST2 inh inactive.
For NC(=O)CSc1nc2c([nH]c3ccccc32)c(=O)n1-c1ccc(F)cc1 the results were ST2 inh inactive.
`COc1cc(CN2CCCCCC2)c([N+](=O)[O-])cc1OC` gave ST2 inh inactive.
`N[C@@H](Cc1c[nH]c2ccccc12)C(=O)O` gave ST2 inh inactive.
`COc1cc(OC)c(OC)cc1CN1CCN(Cc2cc(OC)c(OC)cc2[N+](=O)[O-])CC1` gave ST2 inh inactive.
For O=C(Nc1cccc(-c2nc3ccccc3[nH]2)c1)c1ccccc1 the results were ST2 inh inactive.
`O=c1[nH]c2ccccc2n1C1=CCN(c2nccc(N3CCC(O)C3)n2)CC1` (configuration not stated) gave ST2 inh inactive.
Cc1nc2c(C(=O)NCCc3ccccc3)c[nH]n2c(=O)c1Cc1cccc(Cl)c1 was read as ST2 inh inactive.
Screening CN(Cc1nc2ccc(F)cc2[nH]1)Cc1nc(-c2cccs2)no1 returned ST2 inh inactive.
`Cc1ccc(/C=C/NC(=O)c2ccco2)cc1C` gave ST2 inh 31%*.
For O=C(COCc1ccccc1)NCc1cnn2ccccc12 the results were ST2 inh inactive.
For CCOC(=O)C1C(=O)C=C(c2ccc(OC)c(OC)c2)CC1c1cccs1 (configuration not stated) the results were ST2 inh inactive.
Cc1ccc(C(=O)N2CCCC2)cc1[N+](=O)[O-] was read as ST2 inh inactive.
`O[C@@H]1C[C@@H](c2nc(-c3ccncc3)no2)N(Cc2ccc(-c3ccccn3)cc2)C1` gave ST2 inh 33%*.
O=S(=O)(Nc1ccccc1F)c1cccc2nonc12 was read as ST2 inh inactive.
Cc1ccc(S(=O)(=O)c2nc(-c3ccc(Cl)cc3)oc2N2CCOCC2)cc1 was read as ST2 inh inactive.
For CCOC(=O)c1sc2nc(C)nc(N(C)C3CCCCC3)c2c1C the results were ST2 inh inactive.
`Cc1cc(Br)c(S(=O)(=O)N2CCN(c3ccccc3)CC2)cc1C` gave ST2 inh inactive.
`Brc1ccc(-c2nc(NCc3ccco3)c3ccccc3n2)cc1` gave ST2 inh inactive.
Screening N#Cc1nc(COc2ccccc2)oc1NCc1ccc(F)cc1 returned ST2 inh 34%*.
`COc1c[nH]c(C(=O)N2C[C@@H]3[C@@H]4CC[C@@H](C4)[C@@H]3C2)cc1=O` gave ST2 inh inactive.
Screening COC(=O)C1C(=O)C2=C(CC1C)NC(C)=C(C(=O)OCCOC(C)C)C2c1cccc(O)c1 (configuration not stated) returned ST2 inh inactive.
For COc1ccc(Nc2cc(C)nc(N3CCN(S(=O)(=O)c4ccc(OC)c(C)c4)CC3)n2)cc1 the results were ST2 inh inactive.
Screening CC(C)Cn1cc(C(=O)NCCN2CCOCC2)c2c3ccccc3n(C)c2c1=O returned ST2 inh inactive.
O=c1oc(-c2ccc(Oc3ccccc3)cc2)nc2ccccc12 was read as ST2 inh inactive.
Cc1ccc(CN(CCN(C)C)C(=O)c2cnc3ccccn23)s1 was read as ST2 inh inactive.
`Cc1ccc2c(c1)c1nc3ccccc3nc1n2CCN1CCOCC1` gave ST2 inh inactive.
For COc1cc(C(=O)Nc2ccc(Nc3nc(C)cc(Nc4ccccc4)n3)cc2)cc(OC)c1OC the results were ST2 inh inactive.
Cc1nc(CNC(C)COc2ccccc2)cs1 (configuration not stated) was read as ST2 inh inactive.
Screening Cc1ccc(-c2nc3ccccn3c2Nc2ccc3c(c2)OCCO3)o1 returned ST2 inh 35%*.
For CN1CCN(Cc2noc(C3CCOC(C)(C)C3)n2)CC1 (configuration not stated) the results were ST2 inh inactive.
Cc1ccc(C(=O)OCCCCN=C2NS(=O)(=O)c3ccccc32)cc1 was read as ST2 inh inactive.
O=C(N1CCOC(C(F)(F)F)C1)C1(S(=O)(=O)c2ccccc2)CC1 (configuration not stated) was read as ST2 inh inactive.
For Cc1cccn2c(=O)c3cc(C(=O)N(Cc4ccccc4)C(C)C)n(C)c3nc12 the results were ST2 inh inactive.
`Cc1c(NC(=O)C(C)C)cccc1-c1nc2ccccc2s1` gave ST2 inh inactive.
Screening CN1C(=O)S/C(=C/c2ccccc2OCc2ccc(C(=O)O)cc2)C1=O returned ST2 inh inactive.
`Cc1nc(C)n(CCCn2cc(-c3ccnc4ccccc34)nn2)n1` gave ST2 inh inactive.
`N#CC12CC([N+](=O)[O-])=C(N)C1(C#N)CC([N+](=O)[O-])=C2N` (configuration not stated) gave ST2 inh inactive.
Screening Cc1ccccc1OCCn1cc(C=C2C(=O)N(C)C(=O)N(C)C2=O)c2ccccc21 returned ST2 inh inactive.
O=C(CN1C(=O)C2CCCCN2c2ccc(C(=O)N3CCOCC3)cc21)Nc1ccc(Cl)cc1 (configuration not stated) was read as ST2 inh inactive.

Screening results from PubChem BioAssay.
